Source: PubChem
Only some compounds are listed: those with a hit (about 19% of all), similar ones and a draw of the others.
TDP1 cell noCPT – qHTS for Inhibitors of human tyrosyl-DNA phosphodiesterase 1 (TDP1): qHTS in cells in absence of CPT | DT40 Tdp1-/- hTDP1 cells, no CPT, ATP luminescence, 48 h | Potency, µM (titrated, usually from 46.2 µM), without a hit: top-dose activity change, negative = growth inhibition, hits mostly inhibitors | hit rate 15% among 420,000 | AID 686978, 2013; note: potency is the fitted concentration of half-maximal effect; % is set by controls: 0 for no effect and ±100 for the full control effect; nearly all actives have a fitted effect of over 55% in size
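A cellular qHTS used chicken DT40 cells lacking endogenous Tdp1 but carrying stably transfected human TDP1. Compounds were applied without camptothecin, and cell growth kinetics were judged by ATP-dependent luminescence after ≥48 hr.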
S-ASM inh – blocks human secretory acid sphingomyelinase; placental ASM, HMU-PC fluorogenic substrate, 60 min; Potency, µM (highest dose often 57.5 µM), without a hit: at the highest dose activity change, negative = inhibition, most hits filed as inhibitors; hit rate 0.006% among 340,000; AID 504937; note: potency is the fitted concentration of half-maximal effect
Target sequence (P17405 47-631 limits assumed): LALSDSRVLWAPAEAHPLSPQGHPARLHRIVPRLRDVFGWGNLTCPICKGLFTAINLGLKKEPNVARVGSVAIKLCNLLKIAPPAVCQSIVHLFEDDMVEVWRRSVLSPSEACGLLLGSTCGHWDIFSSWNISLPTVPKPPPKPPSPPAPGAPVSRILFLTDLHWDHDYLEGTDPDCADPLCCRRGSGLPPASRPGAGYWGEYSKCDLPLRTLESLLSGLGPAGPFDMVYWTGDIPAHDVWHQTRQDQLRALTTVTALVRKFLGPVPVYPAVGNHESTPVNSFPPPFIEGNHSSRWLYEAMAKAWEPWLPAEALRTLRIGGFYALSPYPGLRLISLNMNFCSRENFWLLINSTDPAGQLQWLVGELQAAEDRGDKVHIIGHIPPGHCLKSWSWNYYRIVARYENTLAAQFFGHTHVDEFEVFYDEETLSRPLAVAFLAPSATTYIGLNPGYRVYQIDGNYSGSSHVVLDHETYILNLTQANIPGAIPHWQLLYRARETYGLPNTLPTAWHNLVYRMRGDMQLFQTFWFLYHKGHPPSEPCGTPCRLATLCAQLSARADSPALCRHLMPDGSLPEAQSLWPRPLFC
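qHTS format. ASM enzyme prepared from human placenta hydrolyses the fluorogenic substrate HMU-PC0 (9 uM final) over 60 min at 37 °C after a 10 min compound preincubation.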
DT40 TDP1 CPT – DT40-hTDP1 cell growth loss with CPT | hit rate 12% among 420,000 | Potency, µM (doses to about 46.2 µM), inactives show at the highest dose activity change, negative = growth inhibition, most hits filed as inhibitors | AID 686979 | chicken DT40 Tdp1-/-;hTDP1 cells + 20 nM CPT, ATP luminescence, 48 h; note: potency is the fitted concentration of half-maximal effect; % is set by controls: 0 for no effect and ±100 for the full control effect; nearly all actives have a fitted effect of over 55% in size
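Chicken DT40 Tdp1-/- cells complemented with human TDP1, 400 cells/well, exposed to compounds plus 20 nM camptothecin for at least 48 h at 37 C; viability read as ATP content by CellTiter-Glo luminescence.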
TGFb SMAD3 inh – TGF-b pathway inhibition; HepG2 CAGA-GFP TGF-b/SMAD3 reporter, GFP fluorescence, 18 h; TGF-beta stimulated, 500 pg/mL final; Potency, µM (highest dose often 46.1 µM), inactives show top-dose activity, negative = inhibition, hits mostly inhibitors; hit rate 1.2% among 410,000; AID 588855; note: potency is the fitted concentration of half-maximal effect; % is set by controls: 0 for no effect and ±100 for the full control effect; nearly all actives have a fitted effect of over 65% in size
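Smad-responsive CAGA-GFP expression was quantified in HEPG2 cells exposed to compounds and 500 pg/mL final TGF-beta for 18 h at 37 degrees C; unstimulated wells defined full inhibition.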
IL1B secr inh – inflammasome signaling inhibition, IL-1 beta readout. THP-1 LPS/ATP IL-1B secretion, AlphaLISA, 16 h; hits give low values. activity change, % at 57.5 µM. hit rate 4.7% among 360,000. AID 743279; in the data active = activity change below about -50%; inconclusive = mostly about -30% to -49%; note: % is set by controls: 0 for no effect and ±100 for the full control effect
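THP-1 cells pretreated 1 hr with compounds (up to 57.5 uM final), then stimulated with LPS (250 ng/mL final) plus ATP (1.25 mM final); secreted IL-1B measured by AlphaLISA after 16 hr, decreased signal indicating inhibition.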
HepG2 viability – HepG2 cytotoxicity, counter-screen for TGF-b inhibitors; HepG2 CAGA-GFP viability, ATP luminescence, 18 h; Potency, µM (top dose mostly 46.1 µM), for the others: at the highest dose activity change, negative = cytotoxicity, actives largely listed as cytotoxic; hit rate 0.76% among 410,000; AID 588856; note: potency is the fitted concentration of half-maximal effect
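HepG2 CAGA-GFP cells (1000/well, DMEM with 1% FBS) received compound, then TGF-beta at 500 pg/mL final, and were incubated 18 hours at 37 degrees C. Viability was read by CellTiter-Glo luminescence. Media-only wells were set as complete cell-killing and DMSO as no toxicity.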
* = called active by the depositor; i = inactive; ? = inconclusive; . = not tested or not shown. Unless noted, calls come from the whole dose curve; as a rule, active = well fitted curve in the direction sought with a large enough effect; inconclusive = small, poorly fitted or top-dose-only effect, or another doubt; inactive = no such curve, though single readings can be large; an effect the other way counts as inactive or inconclusive.

SMILES | TDP1 cell noCPT | S-ASM inh | DT40 TDP1 CPT | TGFb SMAD3 inh | IL1B secr inh | HepG2 viability
COC(=O)c1c(NC(=O)C(=O)N2CCCC2)sc2c1CC(C)(C)OC2 | 0% | -1% | -5% | 4% | 5 | -2%
COC(=O)c1c(C)oc2ccc(N(C(=O)c3ccncc3)S(=O)(=O)c3ccc4ccccc4c3)cc12 | 15µM* | -2% | 23µM* | ? | 24 | -19%
COc1cc(S(=O)(=O)Nc2ccc3c(c2)C(=O)N(C)C3=O)ccc1NC(C)=O | -9% | 5% | -11% | 14% | 1 | 2%
Cc1cc(C(=O)NCCN2CCN(c3cccc(Cl)c3)CC2)n(-c2ccccc2)n1 | 4.1µM* | 1% | 5.8µM* | ? | 15 | -9%
CCCC(=O)Nc1ccc(NC(=O)c2cc3ccccc3o2)c(OC)c1 | ? | 6% | ? | -29% | 10 | -32%
c1ccc(COc2ccc(OCCN3CCCC3)cc2)cc1 | ? | 5% | ? | 0% | -15 | -21%
Cn1c(=O)c2c(ncn2CC(=O)Nc2ccccc2)n(C)c1=O | -29% | 7% | -23% | -1% | 8 | 15%
O=c1cccc(-c2cccc3ccccc23)o1 | ? | . | -6% | . | -6 | .
O=C(NC1CCN(Cc2ccccc2)CC1)c1ccc(Cn2c(=O)c3ccccc3n(Cc3ccc(F)cc3)c2=O)cc1 | ? | . | ? | ? | . | -35%
CCCn1c(=O)n(C)c(=O)c2c(SCC(=O)NCC(c3ccccc3)N(C)C)nc(CC(C)C)nc21 (stereo unspecified) | 18µM* | -3% | 21µM* | 4% | ? | 0%
COc1ccc2c(c1)C=C(C(=O)OCc1cccnc1)CO2 | -26% | 8% | 2% | 5% | 21 | 4%
Cn1nc(C(F)(F)F)c(C#N)c1N1CCN(c2ccccc2)CC1 | 15µM* | 1% | ? | 19% | -17 | 1%
C#C[C@]1(OC(C)=O)CC[C@H]2[C@@H]3CCC4=CC(=O)CC[C@@H]4[C@H]3CC[C@@]21C | 12µM* | . | 8.4µM* | . | . | .
COc1ccc(Cl)cc1NC(=O)Cn1c(=O)oc2cc(S(=O)(=O)N3CCCCCC3)ccc21 | 16µM* | . | ? | 0% | . | 7%
COc1cc2c(c(OC)c1OC)-c1ccc(NCc3ccccc3)c(=O)cc1C(NC(C)=O)CC2 (stereo unspecified) | 0.92µM* | . | 0.92µM* | ? | 85 | -26%
CNC(=O)c1ccc(-c2sc3nc(N4CCOCC4)c4c(c3c2N)CCCC4)o1 | 15µM* | i | 21µM* | -1% | 5 | -3%
COc1cccc(Nc2nc(C(N)Cc3ccc(C(F)(F)F)cc3)cs2)n1 (stereo unspecified) | 12µM* | . | 9.2µM* | ? | ? | 10µM*
CC(CCc1ccccc1)NC(=O)Cn1ncc2c3ccccc3n(Cc3ccc(F)cc3)c2c1=O (stereo unspecified) | ? | . | ? | -6% | . | -2%
COc1ccc(C2=Nn3c(nnc3-c3ccccc3OC)SC2)cc1OC1CCOC1 (stereo unspecified) | . | 7% | . | 2.8µM* | . | -18%
COc1ccc(C(=O)C[n+]2cn(C(F)F)c3ccccc32)c(F)c1 | 21µM* | 8% | ? | ? | ? | -31%
COCCN(C(=O)Cn1nnc2ccccc21)C(C(=O)NC1CCCCC1)c1ccc(OC)cc1OC (stereo unspecified) | -7% | -4% | -4% | 8% | -11 | -11%
COc1ccc(NS(=O)(=O)c2ccc(N3CCCCC3)c(N)c2)cc1 | 1.3µM* | -3% | 2.6µM* | ? | -5 | -31%
CCc1ccc(NC(=O)CSc2nc(=O)n(CCN(C)C)c3c2CCCC3)cc1 | ? | -2% | ? | 3% | -12 | -14%
O=C(NCCCN1CCN(c2cccc(Cl)c2)CC1)c1ccc2nc(Cc3ccccc3)oc2c1 | 15µM* | . | 23µM* | ? | . | -44%
Cc1cccc(-c2nnc(C(C)Nc3cccc(C(=O)NC4CC4)c3)o2)c1 (stereo unspecified) | ? | . | ? | 8% | -5 | 0%
SMILES | TDP1 cell noCPT | S-ASM inh | DT40 TDP1 CPT | TGFb SMAD3 inh | IL1B secr inh | HepG2 viability
CCN(CC)CCNC(=O)c1sc2nc(C)cc(C)c2c1-n1cccc1 | ? | . | ? | -4% | . | -15%
Cc1ccc([N+](=O)[O-])c(OCCN2CCC(Cc3ccccc3)CC2)c1 | ? | -4% | ? | 3% | -99* | 3%
O=C(N/C(=C/c1cccs1)C(=O)N1CCOCC1)c1cccs1 | 6% | -1% | 7% | 3% | 15 | 4%
CNC(=O)/C(C#N)=C/c1c(N2CCN(c3ccccc3)CC2)nc2c(C)cccn2c1=O | 15µM* | i | ? | 0% | -13 | -25%
COC(=O)C(=O)Nc1cccc2cccnc12 | . | . | . | 13% | . | 6%
COc1ccccc1N(Cc1cc(=O)[nH]c2ccccc12)C(=O)c1cccc([N+](=O)[O-])c1 | ? | -1% | 21µM* | -1% | -18 | -1%
Cc1ccc2oc(-c3cccc(NC(=O)c4cccc5c(Cl)cccc45)c3)nc2c1 | 5% | . | 1% | 2% | . | -16%
O=C(CSc1nc2ccc(Nc3nc(N4CCOCC4)nc(N4CCOCC4)n3)cc2s1)N1CCOCC1 | 18µM* | -1% | 21µM* | -7% | -13 | 1%
Cn1nc(C(=O)Nc2nc(-c3ccccn3)cs2)c2ccccc2c1=O | 1.3µM* | -4% | 4.6µM* | -5% | 17 | -23%
COc1ccc(-c2c(C)nc(N)nc2-c2ccc(OC)cc2O)cc1 | -25% | 7% | 1% | 11% | 11 | -12%
CC(OC(=O)/C(C#N)=C/c1ccc(N(C)C)cc1)C(=O)N(C)Cc1ccccc1 (stereo unspecified) | 12µM* | ? | ? | 0% | 10 | -21%
CC(C)(C)c1ccccc1NC(=O)Nc1nc(C(N)c2ccccc2)cs1 (stereo unspecified) | ? | . | ? | ? | -16 | -51%
Cc1ccc(OCc2nc(-c3ccccn3)no2)c(Br)c1 | -18% | 5% | -28% | -3% | -7 | -37%
